# ChEMBL document CHEMBL4513216, “Probing the Open Global Health Chemical Diversity Library for Multistage-Active Starting Points for Next-Generation Antimalarials” (ACS Infect Dis, 2020)
# In all, about 68,000 compounds went through this assay and about 2,700 (4%) showed an effect of 50% or more. This is one part of a sample in which strong results are shown more often than they occur.
# System: Plasmodium berghei
# Experiment: Screen against P. berghei liver stage (PbLuc), transformed with Luciferase, at 2uM
# Type: functional, HepG2
# Details: tested at 2 uM
row,SMILES,INHIBITION
1,CCOCC(=O)N1CCC(c2nccn2CC2CC2)CC1,-1.32%
2,CC1CCCN(C(=O)CNC(=O)c2ccoc2)C1 (centres undefined),-13.92%
3,O=C(C1CN(c2ncc(F)cn2)CC12CCOCC2)N1CC=CC1 (centres undefined),-78.69%
4,Fc1ccc(CN2CCC3(CC2)CCN(c2ncccn2)CC3)cc1,26.94%
5,CC(C)NC(=O)N1CCC2(CCC(=O)N2CCN(C)C)CC1,16.12%
6,Cc1cccc(CN2CC[C@H]3[C@H]2CCN3Cc2cnn(C)c2)n1,46.68%
7,Cc1ccnc(C2CCN(C(=O)CCn3ncc4ccccc43)C2)n1 (centres undefined),72.83%
8,CS(=O)(=O)N1CCO[C@@H]2CN(C(=O)COC3CCCC3)C[C@@H]2C1,17.4%
9,CC1(C)CC(N(Cc2cccnc2)Cc2cccc(F)c2)CC(C)(C)N1,-4.26%
10,Cc1nnc(CN2CCCC2c2ccc(C(C)(C)C)cc2)o1 (centres undefined),29.19%
11,c1ccc(CN2CCC(CNc3ncnc4c3CCNCC4)CC2)cc1,70.58%
12,O=S(=O)(CCNCc1cc(O)c2cc(F)ccc2n1)N1CCCC1,-9.89%
13,COc1cccc(CC(=O)N2CCC(NCc3c[nH]nc3C)CC2)c1,55.06%
14,COc1cc(C(=O)N2CCCS2(=O)=O)ccc1OC(C)C,21.12%
15,COc1cccc(-n2nnc(C(=O)N3CCCC3)c2C)c1,-32.49%
16,COCCCN1Cc2cccc(NC(=O)c3cc(F)ccc3F)c2C1,-9.01%
17,O=C(c1cccnc1N1CCCCC1)N1CCCC(n2ccnc2)C1 (centres undefined),3.33%
18,CC(=O)NC(Cc1c[nH]c2cc(F)ccc12)C(=O)Nc1nonc1C (centres undefined),46.43%
19,Cc1ccc(S(=O)(=O)NC[C@H]2OC[C@@H](NCc3ccncc3)[C@@H]2O)cc1,16.47%
20,Fc1cccc(C2(CNC3CCOC4(CCOCC4)C3)CCOCC2)c1 (centres undefined),-8.87%
21,CC(C)Nc1nc2c(c(N(C)C)n1)CCN(Cc1nccn1C)CC2,28.11%
22,Cc1cc(C(=O)NCCN2CCC(C)CC2)nn1C(C)(C)C,10.1%
23,O=C(c1ccc2c(c1)OCCCO2)N1CCCC(n2ccnc2)C1 (centres undefined),11.95%

row,SMILES,INHIBITION
1,CC(C)N(C)Cc1ncn2c1CN(C(=O)C1CCCO1)CCC2 (centres undefined),21.7%
2,Cc1nc(NCc2noc(C3CCCO3)n2)c2ccsc2n1 (centres undefined),59.01%
3,O[C@H]1CCN(CC2CCOC2)[C@H]1Cc1ccncc1 (some centres undefined),3.56%
4,Cc1ccc(C(=O)N(C)Cc2cscn2)c(=O)[nH]1,44.39%
5,Cc1cccc(CN2CCc3onc(Cn4cccc4)c3C2)n1,15.36%
6,Cc1cnn(CCNCc2c(C(C)C)nn(C)c2Cl)c1,31.81%
7,CCCSCC(=O)N1CCC2(CC1)CC(c1ccccc1)CN(C)C2 (centres undefined),33.16%
8,O=c1[nH]c2cn(-c3cccc(Cl)c3)c(=O)n2n1Cc1cccc(F)c1,42.62%
9,C[S+]([O-])c1nncn1CC(=O)c1ccc(Br)cc1 (centres undefined),-59.71%
10,CCc1cnc(CN(C(C)=O)C2CCN(CCc3ccccn3)C2)o1 (centres undefined),35.65%
11,CCc1cc(CNCc2ccccc2N(C)C2CCN(C)CC2)on1,-19.27%
12,CN(C)C(=O)CCS(=O)(=O)Cc1cc(Cl)c2c(c1)OCO2,66.2%
13,CNC(=O)c1cccc(CNC(C)c2cc(Cl)ccc2OC)c1 (centres undefined),19.81%
14,O=C(O)[C@@H]1CN(C(=O)c2ccc3[nH]nnc3c2)C[C@H]1c1ccccc1,39.57%
15,OCCN(Cc1nc(-c2ccc3c(c2)OCO3)no1)CC1CC1,83.98%
16,CN(Cc1cccc(C(N)=O)c1)CC1CCCN1c1cccnn1 (centres undefined),15.67%
17,Cc1ccc(-c2noc([C@@H]3C[C@H](NC(=O)CC(C)(C)C)CN3C)n2)cc1,29.3%
18,CC(C)c1nnc(CN(C)Cc2ccccc2-c2ccccc2)o1,20.63%
19,OCC1CCCCN1Cc1cc(O)c2cccc(F)c2n1 (centres undefined),24.36%
20,Cc1cnn(CC2CN(CCCc3nc4ccccc4o3)CCO2)c1 (centres undefined),5.14%
21,COCCN1CC[C@@H]2OC(COCC(=O)N3CCCC3)CC[C@@H]21 (some centres undefined),51.05%
22,CN(C)S(=O)(=O)c1csc(C(=O)N2CCSCC2)c1,68.33%
23,Cc1nc(C)n(C2CCCN(C(=O)CCCc3ccccn3)C2)n1 (centres undefined),70.27%

row,SMILES,INHIBITION
1,COc1ccc(CCCN(C)C(=O)c2cc(Cl)c[nH]2)cc1OC,32.31%
2,CCCN1CCC(N2CCN(c3cccc(C)n3)CC2)CC1,36.24%
3,CC(C(=O)NCCc1cccs1)N1CCC(n2ccnc2)CC1 (centres undefined),-22.69%
4,O=C(C1=CCCC1)N1CC[C@]2(C[C@H](OCc3cccnc3)CO2)C1,-8.81%
5,CN(C)C(=O)c1cc2c(nc1NCC1CC1)CCNCC2,43.06%
6,CCn1nnc2c1C(COCCN(C)C)CN(S(=O)(=O)CC)C2 (centres undefined),29.19%
7,Cc1nn(C)c(Cl)c1C1CCCN1C(=O)c1ccc(C(N)=O)cn1 (centres undefined),68.24%
8,CCN(CCSc1ccccc1)C(=O)c1cn(C2CCC(N)CC2)nn1 (centres undefined),50.61%
9,CC(CNCC1(S(C)(=O)=O)CCOCC1)c1ccc(F)cc1 (centres undefined),29.28%
10,COc1cc(C(=O)O)ccc1OCC(=O)NCCc1ccccc1,10.1%
11,CC(C)c1n[nH]c(C(=O)Nc2ccccn2)c1Br,78.42%
12,Cc1nc(C2CCCN(C(=O)c3c(C)nn4cccnc34)C2)no1 (centres undefined),-1.02%
13,CC1=N[C@@]2(CC[C@@H]3CN(CC(=O)N(C)C)C[C@@H]32)C(=O)N1CC1CC1,-25.29%
14,O=C(Cc1ccc2c(c1)CCO2)N1CCCC(n2cccn2)C1 (centres undefined),52.52%
15,CCCS(=O)(=O)CCSc1cccc(C#N)c1,32.97%
16,Cc1csc2c(N3CCNC(C(=O)Nc4ccc(F)cc4)C3)ncnc12 (centres undefined),-17.67%
17,CCOc1ccc2[nH]c(=O)c(CN3CCCC3c3ccccn3)cc2c1 (centres undefined),-97.01%
18,Cc1ccc(CN2Cc3c(C(=O)N(C)C)nn(C)c3C2)s1,-35.2%
19,Cc1nnsc1C(=O)N1CCN(CC2CC2)[C@@H]2CS(=O)(=O)C[C@@H]21,0.54%
20,COCCOC(=O)N1C[C@@H]2CC[C@H]1CN(C1Cc3ccccc3C1)C2,-31.79%
21,Cn1cc(CN2CC3(CCN(C(=O)c4cscn4)C3)C2)cn1,-9.1%
22,Cc1ccc(C(=O)N2CCOCC3(CCN(C4CCOCC4)C3)C2)o1 (centres undefined),14.89%
23,Cc1nc(C(=O)N2CCN(C(C)c3ccccc3F)CC2)cs1 (centres undefined),19.06%
